# Screens deposited in PubChem BioAssay by National Center for Advancing Translational Sciences (NCATS).
# An excerpt weighted towards active compounds, which were near 10% of everything screened.
# VDR inhibitor – inhibitors of human vitamin D receptor; Potency, µM, for the others: max response, negative = inhibition, most hits filed as inhibitors; P11473; VDR-SRC2-3 peptide fluorescence polarization, 2 h; 400,000 tested, 0.93% active; note: potency is the fitted concentration of half-maximal effect; % is set by controls: 0 for no effect and ±100 for the full control effect
# Target sequence (P11473 whole entry, looked up): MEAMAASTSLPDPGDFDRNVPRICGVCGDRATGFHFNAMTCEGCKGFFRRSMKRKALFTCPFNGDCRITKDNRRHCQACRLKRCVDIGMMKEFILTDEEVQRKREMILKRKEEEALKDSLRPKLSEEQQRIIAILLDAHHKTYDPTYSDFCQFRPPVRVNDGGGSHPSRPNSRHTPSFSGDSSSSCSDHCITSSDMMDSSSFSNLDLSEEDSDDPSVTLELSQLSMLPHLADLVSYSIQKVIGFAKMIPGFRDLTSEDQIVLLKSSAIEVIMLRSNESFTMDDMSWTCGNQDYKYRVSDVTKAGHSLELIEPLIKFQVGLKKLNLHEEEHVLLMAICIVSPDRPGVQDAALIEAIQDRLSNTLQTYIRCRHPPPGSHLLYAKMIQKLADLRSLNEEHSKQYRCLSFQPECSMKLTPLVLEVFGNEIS
#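 Two reagent solutions held at 4 deg C in the dark were dispensed, compounds pinned at 23 nl, and the mixture incubated 2 h at room temperature. Read-out: fluorescence polarization of VDR–SRC2-3 peptide binding.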
# Sfp PPTase inh – blocks B. subtilis Sfp PPTase activity; 310,000 tested, 3.5% active; Biochemical Sfp PPTase activity, qHTS; Q9F4F7; Potency, µM, for inactives: largest response in the series, negative = inhibition, usual class: inhibitors; AID 1490;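 note: the enzyme is Sfp with the accession as filed and its product quenches rhodamine fluorescence; potency is the fitted concentration of half-maximal effect; 0% = enzyme reaction without inhibitor and -100% = no enzyme wells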
#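 Compounds were incubated with enzyme (final 15 nM) for 15 min at room temperature before substrate addition started the reaction. Fluorescence at 525 nm excitation, 598 nm emission was recorded immediately and after 30 minutes.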
# PLK1 PBD block – PLK1 (human) polo-box domain binding inhibition. P53350. Plk1 PBD binding of FITC phosphopeptide, fluorescence polarization. Potency, µM, for inactives: max response, negative = inhibition, hits mostly inhibitors. 360,000 tested, 2.8% active. AID 720504; note: potency is the fitted concentration of half-maximal effect; series mostly up to about 57 µM; % is set by controls: 0 for no effect and ±100 for the full control effect; nearly all actives have a fitted effect of over 65% in size
# G9a block – blocks human histone lysine methyltransferase G9a. Q96KQ7. G9a H3K9 monomethylation, AlphaScreen, 2 h. Potency, µM (highest dose often 102 µM), for inactives: at the top dose activity, negative = inhibition, most hits filed as inhibitors. 350,000 tested, 8.8% active; note: potency is the fitted concentration of half-maximal effect; % is set by controls: 0 for no effect and ±100 for the full control effect; nearly all actives have a fitted effect of over 75% in size
# Target sequence (Q96KQ7 913-1193 limits assumed): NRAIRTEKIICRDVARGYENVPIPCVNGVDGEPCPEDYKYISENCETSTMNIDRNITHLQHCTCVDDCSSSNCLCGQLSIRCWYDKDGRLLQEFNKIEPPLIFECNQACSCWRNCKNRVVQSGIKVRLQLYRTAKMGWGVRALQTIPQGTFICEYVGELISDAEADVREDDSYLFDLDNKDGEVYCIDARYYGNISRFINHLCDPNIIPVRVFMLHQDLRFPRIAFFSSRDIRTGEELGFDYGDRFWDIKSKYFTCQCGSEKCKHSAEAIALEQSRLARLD
#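 Readings reflect AlphaScreen signal from monomethyl-H3K9 antibody detection. HMT at 20 nM; substrate b-H3K9 500 nM; cofactor SAM 20 uM; 2 h RT reaction; compounds tested as titrations in qHTS with 15 min preincubation.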
# CCT chaperon mod – changes cytosolic chaperonin activity. 360,000 tested, 0.3% active. AID 651819. purified chaperonin ATPase assay, HTRF ADP detection, 30 min. activity change, % (concentration not given with the values), hits read low; in the data active = activity change below about -30%; note: % is set by controls: 0 for no effect and ±100 for the full control effect
#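 ATPase activity: ADP formed was measured by HTRF Transcreener (665/615 nm ratio) after 30 min at 37 deg C with 10 uM ATP. Compounds screened at one 76 uM concentration against 40 or 20 nM TRiC in Tris pH 7.4/KCl/MgCl2/DTT buffer.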
# Mm-Cpn inhibitor – inhibitors of Methanococcus maripaludis chaperonin TRiC (MmCpn); Potency, µM (titrated, usually from 76.9 µM), inactives show at the top dose activity, negative = inhibition, usual class: inhibitors; AID 504842; 330,000 tested, 0.031% active; purified Mm-Cpn ATPase, ADP Transcreener TR-FRET; note: potency is the fitted concentration of half-maximal effect; % is set by controls: 0 for no effect and ±100 for the full control effect; nearly all actives have a fitted effect of over 80% in size
#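 ATPase turnover read by TR-FRET ADP competition (Eu cryptate antibody/ADP-d2, 665/590 nm): 10uM ATP final, 25nM Mm-CPN final, 30 min 37degC after 10-min compound preincubation, pH 7.4 Tris/KCl/MgCl2/DTT buffer.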
# USP1-UAF1 confirm – USP1-UAF1 deubiquitinase inhibition validated; shares compounds with VDR inhibitor; Ub-Rhodamine cleavage, fluorescence kinetic read; Potency, µM (series often up to 56.8 µM), for inactives: at the highest dose activity change, negative = inhibition, usual class: inhibitors; 50 tested, 50% active
# VDR inh confirm – confirmation of human vitamin D receptor inhibitors | shares compounds with VDR inhibitor | VDR-coactivator inhibition assay, qHTS confirmation | Potency, µM, hits mostly inhibitors | 840 tested, 89% active | AID 602199; note: potency is the fitted concentration of half-maximal effect
# VDR FP fluor – blocks human VDR-coactivator binding in fluorescein assay | 840 tested, 48% active | shares compounds with VDR inhibitor | Potency, µM (top dose mostly 57.1 µM), for inactives: at the highest dose activity change, negative = inhibition, actives largely listed as inhibitors | VDR-coactivator binding, fluorescein fluorescence polarization | AID 602200; note: potency is the fitted concentration of half-maximal effect
# VDR bla – confirmation of human vitamin D receptor inhibitors in reporter cells; shares compounds with VDR inhibitor; VDR beta-lactamase reporter cells, FRET ratio; cells co-treated with VDR agonist LG190178; Potency, µM (titrated, usually from 46.1 µM), for inactives: at the top dose activity change, negative = inhibition, actives largely listed as inhibitors; 840 tested, 23% active; note: potency is the fitted concentration of half-maximal effect; % is set by controls: 0 for no effect and ±100 for the full control effect
# VDR cytotox – counter-screen for vitamin D receptor inhibitors: cytotoxicity; Potency, µM (series often up to 48.3 µM), inactives show at the top dose activity change, negative = cytotoxicity, hits mostly cytotoxic; 840 tested, 18% active; shares compounds with VDR inhibitor; cytotoxicity counter-screen, cell viability, qHTS;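 note: potency is the fitted concentration of half-maximal effect; plate controls were DMSO for no effect and high-concentration cycloheximide for full effect; nearly all actives have a fitted effect of over 75% in size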
# Starred values were filed as active, the others as inactive; ? = inconclusive; nt = not tested or not shown; ! = not active in a repeat; [ ] = another dose, or the depositor's remark. Unless noted, calls come from the whole dose curve; as a rule, active = well fitted curve in the direction sought with a large enough effect; inconclusive = small, poorly fitted or top-dose-only effect, or another doubt; inactive = no such curve, though single readings can be large; an effect the other way counts as inactive or inconclusive.
SMILES,VDR inhibitor,Sfp PPTase inh,PLK1 PBD block,G9a block,CCT chaperon mod,Mm-Cpn inhibitor,VDR inh confirm,VDR FP fluor,VDR bla,VDR cytotox,others
O=C(c1ccc2nc(N3CCOCC3)sc2c1)N1CCCC1,19%,23%,3%,?,0,-4%,nt,nt,nt,nt,
CC(C)C[C@H](N)C(=O)N[C@H](C(=O)N[C@@H](CCCN=C(N)N)C(=O)N[C@H](CS)C(=O)NCC(=O)N[C@@H](CCCCN)C(=O)N[C@@H](Cc1cnc[nH]1)C(=O)N[C@@H](CO)C(=O)N[C@@H](CCCN=C(N)N)C(=O)O)C(C)C,-5%,6%,nt,nt,nt,nt,nt,nt,nt,nt,
CNC(=S)N/N=C/c1cn(CCOc2ccccc2OC)c2ccccc12,-19%,?,-4%,8%[59 µM],-1,-2%,nt,nt,nt,nt,
CCOc1ccc(C(=O)CC(C(=O)O)N2CCCCC2)cc1 (stereo not given),40µM*,nt,?,12%[12.7 µM],-2,0%,24*,?,11%,-1%,
C=C(C)C(=O)OC[C@@H]1CCC[N@+]2(C)CCCCC12 (stereo not given in full),-11%,-14%,nt,nt,nt,nt,nt,nt,nt,nt,
Cc1ccc(NC(=O)C2=C(c3ccccc3)S(=O)(=O)CCS2(=O)=O)cc1,?,16µM*,6µM*,40µM*,-1,-7%,6.3*,8.9µM*,6.5µM*,?,
O=S(=O)(Nc1c(S(=O)(=O)c2ccccc2)c2nc3ccccc3nc2n1C1CCCCC1)c1ccccc1,?,-26%,4.2µM*,3%[59 µM],2,0%,0.35*,0.35µM*,-15%,-18%,
COc1ccc(/C=C2/C(=O)N(c3ccccc3)N=C2C)cc1Br,50µM*,50µM*,2.1µM*,35µM*,2,?,9.5*,?,20%,4%,
CCOC(=O)c1cc(OC(=O)c2cc(Cl)ccc2OC)n(-c2ccccc2)n1,6%,nt,nt,25%[59 µM],nt,nt,nt,nt,nt,nt,
CC(C)(Sc1ccc(CCN(CCCCC2CCCCC2)C(=O)NC2CCCCC2)cc1)C(=O)O,40µM*,26%,21µM*,79µM*,0,1%,nt,nt,nt,nt,USP1-UAF1 confirm=33µM*
O=C(CSc1nnc(Nc2ccccc2F)s1)NCc1ccco1,2%,-9%,-29%,?,-1,0%,nt,nt,nt,nt,
COC1=C(OC)C(=O)c2ccccc2C1=O,35µM*,nt,nt,20µM*!,nt,nt,nt,nt,nt,nt,USP1-UAF1 confirm=30µM*
CCOc1cc(/C=C2\C(=O)ON=C2c2ccccc2)cc(Br)c1O,25µM*,79µM*,?,25µM*,1,0%,3.8*,179%,?,-11%,
COc1cc2[nH]c(=S)nc(NC3CCCCCC3)c2cc1OC,?,7%,-28%,-7%,-1,-2%,nt,nt,nt,nt,
Cc1cc(C(C2C(=O)CC(C)(C)CC2=O)C2C(=O)CC(C)(C)CC2=O)cc(C)c1OC(F)F,10µM*,-10%,5.3µM*,32µM*,-3,-5%,24*,?,30%,22%,
O=S1OC(c2ccccc2)c2cc(Cl)ccc21 (stereo not given),22µM*,nt,?,16%[2.33 µM],0,1%,3.2*,3.5µM*,3%,22%,
CCOC(=O)c1c(C)oc2c1c1c(c3ccccc32)OCN(Cc2cccnc2)C1,?,?,4.7µM*,?,-3,-6%,11*,7.9µM*,4%,?,
Cc1cc(N2CCCCC2)nc2ccc(NC(=O)/C=C/c3ccccc3OC(C)C)cc12,-20%,nt,nt,-30%[59 µM],nt,nt,nt,nt,nt,nt,
COc1cc(CC(=O)OCc2cccc([N+](=O)[O-])c2)cc(OC)c1OC,9%,10%,-11%,6%,0,1%,nt,nt,nt,nt,
CSc1ncc(Cl)c(C(=O)N(Cc2ccc(C(C)C)cc2)C2CCS(=O)(=O)C2)n1 (stereo not given),3%,nt,nt,-24%[59 µM],nt,nt,nt,nt,nt,nt,
Ic1ccc(N2CCN(Cc3c[nH]c4ncccc34)CC2)cc1,?,4%,-13%,24µM*,-1,?,nt,nt,nt,nt,USP1-UAF1 confirm=?
Cc1ccc(S(=O)(=O)Nc2ccc(O)c3ccccc23)c(C)c1,28µM*,56µM*,4.2µM*,22µM*,2,-5%,11*,10µM*,9%,?,
Nc1ccc(NC(=S)Nc2ccccc2)cc1,5%,12%,-3%,-3%[12.7 µM],1,3%,nt,nt,nt,nt,
CCN(c1ccc(OC)cc1)S(=O)(=O)c1ccc2[nH]c(=O)ccc2c1,17%,nt,nt,-24%[59 µM],nt,nt,nt,nt,nt,nt,
Nc1cc(S(=O)(=O)N2CCOCC2)ccc1N1CCCCC1,25µM*,nt,3µM*,nt,1,1%,6*,?,30%,6%,
SMILES,VDR inhibitor,Sfp PPTase inh,PLK1 PBD block,G9a block,CCT chaperon mod,Mm-Cpn inhibitor,VDR inh confirm,VDR FP fluor,VDR bla,VDR cytotox,others
COc1cc(CNC(C)(C)CO)ccc1OCC(=O)NC(C)(C)C,0%,11%,-8%,-2%[59 µM],-2,1%,nt,nt,nt,nt,
COc1ccc(CCNC(=O)c2c(C)oc3nc(C)nc(N4CCOCC4)c23)cc1OC,14%,nt,nt,-9%[59 µM],nt,nt,nt,nt,nt,nt,
O=S(=O)(O)NC1CCCCC1,19%,5%,nt,-17%[12.7 µM],nt,nt,nt,nt,nt,nt,
C=C(C)C(=O)Nc1cccc(C2=NOC3(C2)C[C@@H](C(N)=O)N(C(=O)C(=C)C)C3)c1 (stereo not given in full),-15%,18%,-27%,?,-1,2%,nt,nt,nt,nt,
CC1=NN(c2cccc(C(=O)O)c2)C(=O)/C1=C\C=C/c1ccccc1,?,50µM*,5.3µM*,40µM*,-2,0%,3.2*,3.2µM*,8.2µM*,?,
COc1ccc(OC)c(NC(=O)c2nc(S(=O)(=O)Cc3ccccc3F)ncc2Cl)c1,nt,nt,nt,nt,nt,nt,2.8*,4µM*,16µM*,11µM*,
CCc1ccccc1N(C)C(=O)Nc1cn(CC(C)C)c(=O)c2ccccc12,9%,nt,nt,-3%[59 µM],nt,nt,nt,nt,nt,nt,
CC(C)CN(CCCNC(=O)c1cc(=O)[nH]c2ccc(S(=O)(=O)N3CCCCCC3)cc12)CC(C)C,11%,nt,nt,2%[59 µM],nt,nt,nt,nt,nt,nt,
CCOc1ccc(C(=O)CC(C(=O)O)N2CCN(Cc3ccccc3)CC2)cc1 (stereo not given),50µM*,nt,-23%,13%[0.501 µM],0,-5%,24*,28µM*,27%,-25%,
